Assay results from ChEMBL document CHEMBL1961873, “Compounds: GSK PKIS; Assays: Nanosyn kinase panel” (2012).

Legend:
[1] = target: T1, Serine/threonine-protein kinase D2 (Homo sapiens) (UniProt Q9BZL6); settings: at 1 µM;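 also: mean value of PRKD2 inhibition, from the GSK PKIS screening panel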
T1 sequence (whole entry): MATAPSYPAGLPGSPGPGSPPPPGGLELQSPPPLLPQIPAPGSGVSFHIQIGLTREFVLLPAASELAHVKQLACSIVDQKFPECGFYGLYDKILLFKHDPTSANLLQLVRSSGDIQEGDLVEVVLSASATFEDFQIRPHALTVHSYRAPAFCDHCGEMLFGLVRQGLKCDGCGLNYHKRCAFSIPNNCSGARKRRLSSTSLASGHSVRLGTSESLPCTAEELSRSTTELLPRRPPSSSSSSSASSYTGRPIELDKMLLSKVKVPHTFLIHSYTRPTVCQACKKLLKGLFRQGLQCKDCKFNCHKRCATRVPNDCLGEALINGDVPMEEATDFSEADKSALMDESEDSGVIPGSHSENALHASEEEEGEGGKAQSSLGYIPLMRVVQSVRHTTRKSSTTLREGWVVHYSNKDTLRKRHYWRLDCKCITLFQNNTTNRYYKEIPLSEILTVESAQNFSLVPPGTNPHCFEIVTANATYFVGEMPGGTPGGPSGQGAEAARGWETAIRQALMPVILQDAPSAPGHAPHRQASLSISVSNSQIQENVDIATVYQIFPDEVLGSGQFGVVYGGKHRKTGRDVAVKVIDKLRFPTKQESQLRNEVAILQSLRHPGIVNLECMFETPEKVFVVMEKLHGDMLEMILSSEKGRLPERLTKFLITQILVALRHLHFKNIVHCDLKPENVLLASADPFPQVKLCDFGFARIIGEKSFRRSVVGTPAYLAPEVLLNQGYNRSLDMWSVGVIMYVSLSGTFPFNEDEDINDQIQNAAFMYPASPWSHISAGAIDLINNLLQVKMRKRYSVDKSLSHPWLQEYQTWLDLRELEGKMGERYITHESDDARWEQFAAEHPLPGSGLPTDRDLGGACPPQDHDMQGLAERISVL

[2] = target: T2, Serine/threonine-protein kinase D3 (Homo sapiens) (UniProt O94806); settings: at 0.1 µM
T2 sequence (whole entry): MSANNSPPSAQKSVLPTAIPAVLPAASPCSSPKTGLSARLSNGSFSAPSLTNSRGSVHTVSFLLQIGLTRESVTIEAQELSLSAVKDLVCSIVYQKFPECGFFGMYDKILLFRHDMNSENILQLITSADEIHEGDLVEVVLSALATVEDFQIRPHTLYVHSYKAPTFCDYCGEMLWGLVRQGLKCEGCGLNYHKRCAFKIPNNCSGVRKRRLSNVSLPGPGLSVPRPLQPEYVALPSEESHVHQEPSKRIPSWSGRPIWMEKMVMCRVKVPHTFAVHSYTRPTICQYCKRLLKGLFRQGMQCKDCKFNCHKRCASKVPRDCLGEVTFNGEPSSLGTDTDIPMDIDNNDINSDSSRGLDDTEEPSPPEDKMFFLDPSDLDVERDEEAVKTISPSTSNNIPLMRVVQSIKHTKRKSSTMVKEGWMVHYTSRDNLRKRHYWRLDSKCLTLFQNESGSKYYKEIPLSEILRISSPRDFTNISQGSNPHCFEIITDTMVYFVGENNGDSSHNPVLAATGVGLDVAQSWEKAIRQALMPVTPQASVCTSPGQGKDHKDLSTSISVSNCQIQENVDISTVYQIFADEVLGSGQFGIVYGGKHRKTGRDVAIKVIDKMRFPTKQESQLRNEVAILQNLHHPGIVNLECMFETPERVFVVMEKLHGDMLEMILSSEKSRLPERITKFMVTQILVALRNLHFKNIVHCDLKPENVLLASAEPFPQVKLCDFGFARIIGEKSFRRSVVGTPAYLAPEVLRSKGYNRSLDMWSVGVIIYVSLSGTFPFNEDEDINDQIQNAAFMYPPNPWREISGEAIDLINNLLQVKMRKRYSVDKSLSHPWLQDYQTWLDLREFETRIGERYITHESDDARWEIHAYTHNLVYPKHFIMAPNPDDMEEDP

[3] = target: T2, Serine/threonine-protein kinase D3 (Homo sapiens); settings: at 1 µM
[4] = target: T3, cGMP-dependent protein kinase 1 (Homo sapiens) (UniProt Q13976); settings: at 0.1 µM
T3 sequence (whole entry): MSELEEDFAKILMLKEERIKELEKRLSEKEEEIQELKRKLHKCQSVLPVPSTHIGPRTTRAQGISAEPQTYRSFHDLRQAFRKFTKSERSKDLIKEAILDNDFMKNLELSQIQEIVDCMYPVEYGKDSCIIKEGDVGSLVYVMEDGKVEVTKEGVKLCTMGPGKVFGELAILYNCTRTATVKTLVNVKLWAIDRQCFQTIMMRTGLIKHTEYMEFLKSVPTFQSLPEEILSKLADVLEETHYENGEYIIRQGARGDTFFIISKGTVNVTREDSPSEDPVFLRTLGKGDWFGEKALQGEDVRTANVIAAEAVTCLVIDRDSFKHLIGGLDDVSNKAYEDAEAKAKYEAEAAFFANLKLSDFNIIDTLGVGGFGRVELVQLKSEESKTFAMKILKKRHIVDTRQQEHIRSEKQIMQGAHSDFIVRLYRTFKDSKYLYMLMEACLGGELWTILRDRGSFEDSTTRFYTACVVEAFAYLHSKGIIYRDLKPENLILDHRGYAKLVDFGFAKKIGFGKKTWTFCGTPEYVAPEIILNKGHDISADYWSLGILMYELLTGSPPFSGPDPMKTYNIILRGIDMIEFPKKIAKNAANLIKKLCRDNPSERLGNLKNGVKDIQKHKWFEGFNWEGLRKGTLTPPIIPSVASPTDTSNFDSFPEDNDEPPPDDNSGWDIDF

[5] = target: T3, cGMP-dependent protein kinase 1 (Homo sapiens); settings: at 1 µM
[6] = target: T4, cGMP-dependent protein kinase 2 (Homo sapiens) (UniProt Q13237); settings: at 0.1 µM
T4 sequence (whole entry): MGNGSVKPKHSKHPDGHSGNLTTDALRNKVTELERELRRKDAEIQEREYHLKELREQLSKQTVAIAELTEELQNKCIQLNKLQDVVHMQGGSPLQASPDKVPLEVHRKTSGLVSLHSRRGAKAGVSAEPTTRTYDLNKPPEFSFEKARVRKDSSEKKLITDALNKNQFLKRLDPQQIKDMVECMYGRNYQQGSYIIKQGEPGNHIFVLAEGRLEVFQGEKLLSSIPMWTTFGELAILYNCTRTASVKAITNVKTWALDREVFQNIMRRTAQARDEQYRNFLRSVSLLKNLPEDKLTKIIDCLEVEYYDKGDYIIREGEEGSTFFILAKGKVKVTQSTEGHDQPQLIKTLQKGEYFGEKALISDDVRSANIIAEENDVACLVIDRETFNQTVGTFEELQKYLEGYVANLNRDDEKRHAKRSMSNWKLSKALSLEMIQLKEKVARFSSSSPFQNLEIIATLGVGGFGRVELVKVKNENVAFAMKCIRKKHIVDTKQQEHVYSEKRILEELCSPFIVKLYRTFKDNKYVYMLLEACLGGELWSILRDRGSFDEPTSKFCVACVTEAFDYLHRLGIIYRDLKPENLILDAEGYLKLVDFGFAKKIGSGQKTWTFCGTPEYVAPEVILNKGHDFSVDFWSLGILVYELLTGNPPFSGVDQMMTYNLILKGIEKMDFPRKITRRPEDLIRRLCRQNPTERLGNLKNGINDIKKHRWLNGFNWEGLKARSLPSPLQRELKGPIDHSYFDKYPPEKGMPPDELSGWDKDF

[7] = target: T4, cGMP-dependent protein kinase 2 (Homo sapiens); settings: at 1 µM
[8] = target: T5, cAMP-dependent protein kinase catalytic subunit PRKX (Homo sapiens) (UniProt P51817); settings: at 0.1 µM
T5 sequence (whole entry): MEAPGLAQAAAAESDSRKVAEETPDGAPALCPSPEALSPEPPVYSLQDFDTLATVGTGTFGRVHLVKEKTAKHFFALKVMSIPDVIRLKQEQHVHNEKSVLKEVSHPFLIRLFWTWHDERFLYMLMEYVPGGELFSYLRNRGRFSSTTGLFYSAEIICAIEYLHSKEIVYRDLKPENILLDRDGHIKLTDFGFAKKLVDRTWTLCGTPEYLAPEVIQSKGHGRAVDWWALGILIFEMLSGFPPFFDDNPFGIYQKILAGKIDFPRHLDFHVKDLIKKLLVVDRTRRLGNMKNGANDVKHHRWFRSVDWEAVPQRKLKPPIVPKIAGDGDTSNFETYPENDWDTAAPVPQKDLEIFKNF

[9] = target: T5, cAMP-dependent protein kinase catalytic subunit PRKX (Homo sapiens); settings: at 1 µM
[10] = target: Rho-associated protein kinase 1 (Homo sapiens) (UniProt Q13464); settings: at 0.1 µM
[11] = target: Rho-associated protein kinase 1 (Homo sapiens) (UniProt Q13464); settings: at 1 µM
[12] = target: Rho-associated protein kinase 2 (Homo sapiens) (UniProt O75116); settings: at 0.1 µM
[13] = target: Rho-associated protein kinase 2 (Homo sapiens) (UniProt O75116); settings: at 1 µM
[14] = target: Ribosomal protein S6 kinase alpha-1 (Homo sapiens) (UniProt Q15418); settings: at 0.1 µM
[15] = target: Ribosomal protein S6 kinase alpha-1 (Homo sapiens) (UniProt Q15418); settings: at 1 µM
[16] = target: Ribosomal protein S6 kinase alpha-3 (Homo sapiens) (UniProt P51812); settings: at 0.1 µM
[17] = target: Ribosomal protein S6 kinase alpha-3 (Homo sapiens) (UniProt P51812); settings: at 1 µM
[18] = target: Ribosomal protein S6 kinase alpha-2 (Homo sapiens) (UniProt Q15349); settings: at 0.1 µM
[19] = target: Ribosomal protein S6 kinase alpha-2 (Homo sapiens) (UniProt Q15349); settings: at 1 µM
[20] = target: Ribosomal protein S6 kinase alpha-6 (Homo sapiens) (UniProt Q9UK32); settings: at 0.1 µM;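 also: reported value is the mean inhibition of RSK4, from the GSK PKIS kinase inhibitor screen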
Chain of Ribosomal protein S6 kinase alpha-6 (Homo sapiens) (Q9UK32 whole entry): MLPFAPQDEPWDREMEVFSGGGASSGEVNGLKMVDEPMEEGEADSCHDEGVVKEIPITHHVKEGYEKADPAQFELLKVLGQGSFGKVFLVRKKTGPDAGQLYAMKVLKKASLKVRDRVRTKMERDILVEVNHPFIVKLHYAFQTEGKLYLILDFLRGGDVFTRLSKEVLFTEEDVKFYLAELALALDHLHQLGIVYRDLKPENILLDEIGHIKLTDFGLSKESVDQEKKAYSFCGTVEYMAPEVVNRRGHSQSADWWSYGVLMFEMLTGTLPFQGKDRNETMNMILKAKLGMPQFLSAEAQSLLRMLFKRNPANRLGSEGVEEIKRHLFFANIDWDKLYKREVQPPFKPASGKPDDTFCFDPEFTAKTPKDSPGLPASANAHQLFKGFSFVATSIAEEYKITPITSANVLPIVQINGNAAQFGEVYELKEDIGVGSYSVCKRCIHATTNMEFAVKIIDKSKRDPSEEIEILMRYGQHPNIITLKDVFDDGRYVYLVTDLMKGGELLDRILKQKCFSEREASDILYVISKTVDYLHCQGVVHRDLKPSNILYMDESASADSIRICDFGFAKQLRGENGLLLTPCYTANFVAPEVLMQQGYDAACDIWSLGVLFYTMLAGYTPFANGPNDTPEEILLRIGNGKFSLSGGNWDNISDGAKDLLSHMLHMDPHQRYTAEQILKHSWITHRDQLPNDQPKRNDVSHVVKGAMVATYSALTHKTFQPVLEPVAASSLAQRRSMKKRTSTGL

Chain of Rho-associated protein kinase 2 (Homo sapiens) (O75116 whole entry, looked up): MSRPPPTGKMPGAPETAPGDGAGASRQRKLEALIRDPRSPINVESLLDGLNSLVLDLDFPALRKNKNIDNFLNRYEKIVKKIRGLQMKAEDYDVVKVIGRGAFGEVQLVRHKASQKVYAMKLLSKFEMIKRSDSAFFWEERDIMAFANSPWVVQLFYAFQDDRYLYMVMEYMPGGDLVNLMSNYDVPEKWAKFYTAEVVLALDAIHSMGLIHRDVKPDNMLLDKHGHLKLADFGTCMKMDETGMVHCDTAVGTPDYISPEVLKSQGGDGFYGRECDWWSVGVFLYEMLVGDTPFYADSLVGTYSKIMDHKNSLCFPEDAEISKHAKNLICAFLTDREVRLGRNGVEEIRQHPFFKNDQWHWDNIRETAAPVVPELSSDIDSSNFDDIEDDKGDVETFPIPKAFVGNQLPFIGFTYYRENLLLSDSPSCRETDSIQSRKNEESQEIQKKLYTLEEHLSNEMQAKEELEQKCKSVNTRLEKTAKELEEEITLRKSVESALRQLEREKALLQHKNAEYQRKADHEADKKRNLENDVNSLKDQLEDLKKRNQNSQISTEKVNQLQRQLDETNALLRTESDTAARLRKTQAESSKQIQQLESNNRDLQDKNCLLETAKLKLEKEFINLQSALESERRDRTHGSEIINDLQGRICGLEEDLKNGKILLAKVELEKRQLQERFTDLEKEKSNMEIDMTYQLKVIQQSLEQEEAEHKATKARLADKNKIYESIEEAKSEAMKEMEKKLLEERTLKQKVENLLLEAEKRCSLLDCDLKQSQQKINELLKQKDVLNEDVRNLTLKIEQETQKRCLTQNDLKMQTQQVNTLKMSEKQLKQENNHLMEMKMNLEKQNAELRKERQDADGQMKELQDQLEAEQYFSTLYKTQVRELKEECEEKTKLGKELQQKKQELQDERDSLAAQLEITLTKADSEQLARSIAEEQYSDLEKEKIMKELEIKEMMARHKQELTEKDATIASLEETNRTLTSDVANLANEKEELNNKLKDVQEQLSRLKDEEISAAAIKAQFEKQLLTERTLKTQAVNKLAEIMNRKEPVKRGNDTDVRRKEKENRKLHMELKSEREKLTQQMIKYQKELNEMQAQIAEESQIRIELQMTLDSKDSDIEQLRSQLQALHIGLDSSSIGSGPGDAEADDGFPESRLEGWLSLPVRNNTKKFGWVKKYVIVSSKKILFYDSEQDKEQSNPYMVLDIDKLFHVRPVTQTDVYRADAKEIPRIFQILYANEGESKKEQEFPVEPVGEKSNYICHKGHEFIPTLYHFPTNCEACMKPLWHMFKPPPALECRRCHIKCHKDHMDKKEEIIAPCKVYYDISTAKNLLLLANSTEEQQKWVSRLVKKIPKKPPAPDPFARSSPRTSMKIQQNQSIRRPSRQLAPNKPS
Chain of Ribosomal protein S6 kinase alpha-3 (Homo sapiens) (P51812 whole entry): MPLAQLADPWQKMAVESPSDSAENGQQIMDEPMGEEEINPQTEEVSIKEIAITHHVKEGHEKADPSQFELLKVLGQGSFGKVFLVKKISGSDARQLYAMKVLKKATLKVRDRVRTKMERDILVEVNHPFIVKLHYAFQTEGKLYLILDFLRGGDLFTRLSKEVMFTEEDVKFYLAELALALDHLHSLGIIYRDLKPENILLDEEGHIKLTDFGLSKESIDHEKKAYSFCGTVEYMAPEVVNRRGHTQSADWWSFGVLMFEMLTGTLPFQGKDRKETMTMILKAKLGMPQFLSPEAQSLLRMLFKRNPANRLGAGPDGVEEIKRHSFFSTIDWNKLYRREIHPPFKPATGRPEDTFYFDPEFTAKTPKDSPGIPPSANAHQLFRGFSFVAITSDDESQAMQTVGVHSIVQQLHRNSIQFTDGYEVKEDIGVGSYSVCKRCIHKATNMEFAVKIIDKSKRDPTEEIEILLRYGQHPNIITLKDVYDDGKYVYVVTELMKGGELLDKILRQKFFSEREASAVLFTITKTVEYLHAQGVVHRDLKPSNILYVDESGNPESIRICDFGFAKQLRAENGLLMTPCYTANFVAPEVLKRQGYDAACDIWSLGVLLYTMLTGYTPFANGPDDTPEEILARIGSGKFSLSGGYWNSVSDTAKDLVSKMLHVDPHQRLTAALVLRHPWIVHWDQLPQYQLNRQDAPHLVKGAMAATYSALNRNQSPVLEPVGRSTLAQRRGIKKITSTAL
Chain of Ribosomal protein S6 kinase alpha-1 (Homo sapiens) (Q15418 whole entry): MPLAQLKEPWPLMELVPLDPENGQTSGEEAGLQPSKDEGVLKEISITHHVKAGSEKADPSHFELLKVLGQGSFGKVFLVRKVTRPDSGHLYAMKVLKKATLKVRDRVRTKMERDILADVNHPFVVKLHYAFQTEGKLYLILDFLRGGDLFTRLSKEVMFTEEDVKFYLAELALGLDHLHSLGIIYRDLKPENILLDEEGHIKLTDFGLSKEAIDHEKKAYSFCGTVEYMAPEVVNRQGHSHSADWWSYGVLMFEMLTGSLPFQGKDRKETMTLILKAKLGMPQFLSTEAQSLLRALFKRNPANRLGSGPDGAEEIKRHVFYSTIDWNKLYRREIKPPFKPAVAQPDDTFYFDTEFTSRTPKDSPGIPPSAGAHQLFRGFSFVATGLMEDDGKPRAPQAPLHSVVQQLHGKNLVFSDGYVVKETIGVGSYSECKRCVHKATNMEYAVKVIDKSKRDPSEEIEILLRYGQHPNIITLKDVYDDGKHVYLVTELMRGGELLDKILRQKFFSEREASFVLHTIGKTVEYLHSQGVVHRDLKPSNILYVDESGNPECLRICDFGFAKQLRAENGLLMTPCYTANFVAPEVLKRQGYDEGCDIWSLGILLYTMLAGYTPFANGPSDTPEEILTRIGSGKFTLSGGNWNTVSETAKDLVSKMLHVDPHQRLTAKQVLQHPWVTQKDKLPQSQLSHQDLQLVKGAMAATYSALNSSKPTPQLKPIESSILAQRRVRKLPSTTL
Chain of Ribosomal protein S6 kinase alpha-2 (Homo sapiens) (Q15349 whole entry): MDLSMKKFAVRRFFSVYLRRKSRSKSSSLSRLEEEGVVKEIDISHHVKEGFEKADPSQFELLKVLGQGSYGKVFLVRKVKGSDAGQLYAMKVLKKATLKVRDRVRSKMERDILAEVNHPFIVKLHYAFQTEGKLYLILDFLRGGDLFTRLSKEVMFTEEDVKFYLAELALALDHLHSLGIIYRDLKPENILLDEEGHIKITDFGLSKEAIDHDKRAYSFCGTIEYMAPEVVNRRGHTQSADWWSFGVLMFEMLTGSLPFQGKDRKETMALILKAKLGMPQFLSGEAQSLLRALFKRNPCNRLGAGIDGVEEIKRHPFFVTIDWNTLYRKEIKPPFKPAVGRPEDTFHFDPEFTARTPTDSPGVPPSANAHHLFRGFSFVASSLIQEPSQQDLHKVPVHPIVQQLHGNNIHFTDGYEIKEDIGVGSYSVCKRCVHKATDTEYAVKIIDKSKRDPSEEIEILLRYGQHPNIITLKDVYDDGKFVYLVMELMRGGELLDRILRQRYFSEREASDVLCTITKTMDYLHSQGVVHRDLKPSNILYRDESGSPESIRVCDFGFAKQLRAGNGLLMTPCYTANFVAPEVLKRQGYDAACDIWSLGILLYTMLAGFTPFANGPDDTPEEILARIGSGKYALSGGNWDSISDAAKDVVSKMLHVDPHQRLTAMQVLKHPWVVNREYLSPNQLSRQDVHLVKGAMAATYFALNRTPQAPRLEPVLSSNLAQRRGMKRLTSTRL

| Structure (SMILES) | inhibition [1] [%] | inhibition [2] [%] | inhibition [3] [%] | inhibition [4] [%] | inhibition [5] [%] | inhibition [6] [%] | inhibition [7] [%] | inhibition [8] [%] | inhibition [9] [%] | inhibition [10] [%] | inhibition [11] [%] | inhibition [12] [%] | inhibition [13] [%] | inhibition [14] [%] | inhibition [15] [%] | inhibition [16] [%] | inhibition [17] [%] | inhibition [18] [%] | inhibition [19] [%] | inhibition [20] [%] |
| --- | --- | --- | --- | --- | --- | --- | --- | --- | --- | --- | --- | --- | --- | --- | --- | --- | --- | --- | --- | --- |
| COc1cccc(-n2cnc3c(N/N=C/c4ccncc4)ncnc32)c1 | -5.5 | -3.34 | -4.97 | 0.67 | 3.77 | 3.29 | 4.98 | 1.92 | 5.16 | 0.59 | 1.07 | 3.27 | 6.91 | 2.62 | 4.66 | 2.12 | 4.76 | -0.37 | 0.82 | -0.06 |
| CCc1ccc(Oc2nccc(-c3c(-c4ccc(F)cc4)ncn3C3CCNCC3)n2)cc1 | 13.7 | 4.01 | 9.71 | 4.32 | 10.4 | 5.03 | 8.46 | 3.21 | 3.97 | 1.24 | 3.4 | 2.09 | 3.7 | 2.14 | 3.42 | 3.03 | 4.07 | 3.08 | 3.54 | 3.18 |
| O=C1NC(=O)C(c2cccc(Cl)c2)=C1Nc1ccc(Cl)c(C(=O)O)c1 | 3.62 | 2.22 | 2.81 | 1.11 | 2 | -0.19 | 1.58 | 2.51 | 2.74 | -0.01 | 0.78 | 1.95 | 4.98 | 1.51 | 2.92 | 1.25 | 1.6 | 1.79 | 1.6 | 1.24 |
| O=C1Nc2ccccc2/C1=C/Nc1ccc(-n2cncn2)cc1 | 6.07 | 4.94 | 6.5 | 3.06 | 5.48 | 2.51 | 14.4 | 2.56 | 7.18 | 1.71 | 1.71 | 3.63 | 7.17 | 2.06 | 10.9 | 2.37 | 8.64 | 3.38 | 14.2 | 3.31 |
| c1ccc(-c2n[nH]cc2-c2ccnc(-c3ccc(OCCN4CCOCC4)cc3)c2)nc1 | 80.7 | 5.97 | 57.5 | 3.53 | 4.78 | 4.17 | 3.32 | 4.09 | 2.55 | 1.08 | 2.14 | -0.2 | -1.4 | 0.42 | -1.3 | 0.55 | 0.57 | -0.89 | -0.56 | -0.33 |
